This is a sample that favours compounds with a hit; in the whole collection about 6.8% have one here.
Pf Dd2 growth = inhibitors of Plasmodium falciparum Dd2 growth; P. falciparum Dd2 growth, SYBR Green, 72 h; hits give low values; 94,000 tested, 2.3% active; activity change, % at 10 µM; AID 1159554; in the data active = activity change below about -80%; inconclusive = no clear call, values can overlap the other calls
C diff growth = inhibitors of Clostridium difficile growth; Clostridium difficile clinical isolate growth, OD600, 24 h; hits give low values; AID 1259249; 86,000 tested, 0.25% active; growth activity, negative = inhibition, % at 16 µg/mL (by protocol);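 active = mean growth activity at or below -80% and every replicate also at or below -80%; inconclusive = mean at or below -80% but some replicate above -80%; inactive = mean growth activity above -80%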;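 note: 0% = DMSO wells and -100% = levofloxacin 16 µg/mL wells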
T cruzi growth-1 = inhibitors of T. cruzi proliferation. AID 624255. T. cruzi beta-gal in NIH3T3, GalScreen luminescence, 90 h. 77,000 tested, 5.9% active. inhibition, % at 8.34 µM;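 active = mean inhibition above about 93%, with at least 55% of replicates each passing it, limit read from the data, passing the limit was not always enough; inconclusive = only one of those two conditions holds; inactive = neither condition holds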
T cruzi growth-2 = blocks T. cruzi growth in NIH3T3 host cells; inhibition, % at 8.35 µM; shares compounds with T cruzi growth-1; T. cruzi beta-gal in NIH3T3, GalScreen luminescence, 90 h; AID 651739; 5,600 tested, 72% active;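 active = mean replicate inhibition above about 95% and at least 55% of replicates individually reaching it, limit read from the data; inconclusive = only one of the two criteria is met; inactive = neither criterion is met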
T cruzi growth-3 = inhibitors of T. cruzi proliferation | inhibition, % at 2.09 µM | shares compounds with T cruzi growth-1 | 5,600 tested, 21% active | T. cruzi beta-gal in NIH3T3, GalScreen luminescence, 90 h;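 active = mean inhibition above about 95%, with at least 55% of replicates also reaching it, limit read from the data; inconclusive = meets just one of the two conditions; inactive = meets neither condition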;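 note: plate controls were neutral control median for no effect and positive control median for full effect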
NIH3T3 tox = cytotoxicity in mouse NIH/3T3 fibroblasts | NIH/3T3 viability, CellTiter-Glo ATP luminescence, 90 h | shares compounds with T cruzi growth-1 | cytotoxicity (signal decrease), % at 8.35 µM | 5,600 tested, 14% active;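 active = mean signal decrease across replicates above about 35% based on untreated-well scatter, with enough replicates individually passing, limit read from the data; inconclusive = no rule stated though some were filed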;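 note: 0% = median of neutral control wells and 100% = median of positive control wells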
NIH3T3 tox 2 = kills mouse NIH/3T3 fibroblasts | NIH/3T3 viability, CellTiter-Glo ATP luminescence, 90 h | inhibition, % at 24.9 µM | 5,600 tested, 56% active | shares compounds with T cruzi growth-1;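 active = mean loss of cell viability signal at or above a set limit, and enough replicates individually reaching it; inconclusive = meets only the mean limit or only the replicate share; inactive = meets neither condition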;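 note: 0% = median of neutral control wells and 100% = median of positive control wells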
Numbers without * were called inactive; u = inconclusive; x = not tested or not shown.

SMILES | Pf Dd2 growth | C diff growth | T cruzi growth-1 | T cruzi growth-2 | T cruzi growth-3 | NIH3T3 tox | NIH3T3 tox 2
COc1ccc(NC(=O)Nc2ccc3c(c2)C(=O)N([C@@H](C)CO)C[C@@H](C)[C@H](CN(C)C)OCCCC[C@@H](C)O3)cc1 | 8 | -2 | 55 | x | x | x | x
Cc1ccc(S(=O)(=O)N(C)C[C@@H]2OCCCC[C@H](C)Oc3ccc(NS(=O)(=O)c4cccs4)cc3C(=O)N([C@H](C)CO)C[C@@H]2C)cc1 | -68 | x | 119* | 96* | 42 | -25 | -7
COc1ccc(S(=O)(=O)Nc2cccc3c2O[C@H](CN(C)C(=O)Nc2ccc(F)cc2)[C@H](C)CN([C@@H](C)CO)C3=O)cc1 | -50 | x | 41 | x | x | x | x
COc1ccc(C#Cc2cnc3c(c2)C(=O)N([C@@H](C)CO)C[C@@H](C)[C@@H](CN(C)C(=O)CC2CC2)O3)cc1 | -60 | -3 | 56 | x | x | x | x
Cc1ccc(S(=O)(=O)Nc2ccc3c(c2)C(=O)N([C@@H](C)CO)C[C@@H](C)[C@@H](CN(C)S(=O)(=O)c2ccc(Cl)cc2)OCCCC[C@H](C)O3)cc1 | -86* | 6 | 133* | 107* | 109* | -36 | 2
C[C@H]1CCCCO[C@@H](CN(C)C(=O)Nc2ccc(C(F)(F)F)cc2)[C@@H](C)CN([C@@H](C)CO)C(=O)c2cc(NS(=O)(=O)c3ccc(Cl)cc3)ccc2O1 | -36 | 1 | 2 | x | x | x | x
O=C(c1ccccn1)N1CC[C@@H]2[C@@H](CO)Nc3ccc(-c4ccc(F)cc4)cc3[C@@H]21 | 21 | -9 | 112* | 105* | 80 | 7 | 16
COc1ccc2c3c(n(C)c2c1)[C@@H](CO)N(Cc1ccccc1F)CC31CN(CC2CC2)C1 | -8 | 7 | x | x | x | x | x
C[C@@H]1CCCCO[C@@H](CN(C)C(=O)Nc2ccc(C(F)(F)F)cc2)[C@@H](C)CN([C@H](C)CO)C(=O)c2cc(NC(=O)NC3CCCCC3)ccc2O1 | -64 | -3 | x | x | x | x | x
C[C@@H]1CN([C@H](C)CO)C(=O)c2cc(-c3cccc(F)c3)cnc2O[C@@H]1CN(C)C(=O)C1CCCCC1 | -24 | 8 | -26 | x | x | x | x
CC(C)C#Cc1ccc2c(c1)O[C@@H](CN(C)C(=O)c1cccc(F)c1)[C@H](C)CN([C@H](C)CO)S2(=O)=O | -70 | 22 | 103* | 103* | 38 | 56* | 63*
Cc1ccccc1S(=O)(=O)N1CCCCN2[C@H](CO)[C@H](c3ccc(-c4cncnc4)cc3)[C@@H]2C1 | 0 | 3 | 112* | 101* | -1 | 5 | 2
C[C@H]1CN([C@@H](C)CO)C(=O)Cc2cc(NC(=O)Cc3ccccc3)ccc2O[C@H]1CN(C)Cc1ccc(Cl)c(Cl)c1 | -12 | 86 | u | 100* | 59 | 21 | 105*
CO[C@H]1CN(C)C(=O)c2cc(NC(=O)c3cnccn3)ccc2OC[C@@H](C)N(CC2CC2)C[C@H]1C | -8 | 3 | x | x | x | x | x
COc1ccc(S(=O)(=O)Nc2ccc3c(c2)C(=O)N([C@H](C)CO)C[C@H](C)[C@@H](CN(C)CC2CCCCC2)OCCCC[C@H](C)O3)cc1 | -30 | -4 | u | 104* | 67 | 19 | 82*
COc1ccc(C#Cc2ccc3c(c2)O[C@@H](CN(C)C)[C@H](C)CN([C@H](C)CO)S3(=O)=O)cc1 | -37 | 8 | 87 | x | x | x | x
Cc1ccc(S(=O)(=O)N(C)C[C@@H]2OCCCC[C@H](C)Oc3ccc(NC(=O)Nc4ccccc4)cc3C(=O)N([C@@H](C)CO)C[C@@H]2C)cc1 | -90* | 5 | 108* | 102* | 71 | -2 | 6
O=C(Cc1cccnc1)N1CC(=O)N2[C@H](CO)[C@H](c3ccc(C#CC4CC4)cc3)[C@@H]2C1 | 10 | -1 | x | x | x | x | x
O=C(C1CCCC1)N1CCCCN2[C@H](CO)[C@H](c3ccc(-c4ccncc4)cc3)[C@H]2C1 | 5 | -7 | 87 | x | x | x | x
COc1ccc(S(=O)(=O)Nc2ccc3c(c2)C(=O)N([C@H](C)CO)C[C@H](C)[C@@H](CN(C)C(=O)Nc2ccc(C(F)(F)F)cc2)OCCCC[C@@H](C)O3)cc1 | -66 | 7 | 108* | 99* | 31 | -8 | 4
C[C@H](CO)N1C[C@H](C)[C@H](CN(C)Cc2ccc(Oc3ccccc3)cc2)Oc2ccc(N(C)C)cc2C1=O | -11 | 5 | 98* | u | 8 | -6 | 101*
COc1ccc(C#Cc2cnc3c(c2)C(=O)N([C@@H](C)CO)C[C@H](C)[C@@H](CN(C)C(=O)Nc2cccc(OC)c2)O3)cc1 | -5 | -7 | 42 | x | x | x | x
Cc1ccc(S(=O)(=O)Nc2ccc3c(c2)C(=O)N([C@@H](C)CO)C[C@H](C)[C@H](CN(C)S(=O)(=O)c2ccc(F)cc2)OCCCC[C@@H](C)O3)cc1 | -67 | 0 | u | 105* | 77 | 20 | 32*
CCNC(=O)[C@H]1[C@H](CO)[C@H]2Cn3c(ccc(C4=CCCCC4)c3=O)[C@H]2N1C(=O)CC1CC1 | -5 | -3 | 11 | x | x | x | x
Cc1noc(C)c1S(=O)(=O)Nc1ccc2c(c1)C(=O)N([C@H](C)CO)C[C@@H](C)[C@H](CN(C)C(=O)Nc1ccccc1)O2 | 5 | -4 | 36 | x | x | x | x
SMILES | Pf Dd2 growth | C diff growth | T cruzi growth-1 | T cruzi growth-2 | T cruzi growth-3 | NIH3T3 tox | NIH3T3 tox 2
COc1cccc(-c2ccc3c(c2)[C@@H]2[C@@H](CCN2S(=O)(=O)c2ccccc2C)[C@H](CO)N3)c1 | -33 | 4 | 28 | x | x | x | x
COc1ccc(NC(=O)Nc2ccc3c(c2)CC(=O)N([C@@H](C)CO)C[C@H](C)[C@@H](CN(C)C(=O)Nc2ccc(C(F)(F)F)cc2)O3)cc1 | -17 | -9 | 3 | x | x | x | x
Cc1noc(C)c1S(=O)(=O)Nc1ccc2c(c1)C(=O)N([C@H](C)CO)C[C@@H](C)[C@H](CN(C)S(=O)(=O)c1ccc(F)cc1)O2 | 3 | -3 | -1 | x | x | x | x
O=C(C1CC1)N1CC[C@@H]2[C@@H](CO)Nc3ccc(-c4ccc(F)cc4)cc3[C@@H]21 | 2 | -11 | 84 | x | x | x | x
CCCNC(=O)N1CC2(C1)CN(C(C)=O)[C@@H](CO)c1c2c2ccc(OC)cc2n1C | 16 | 3 | x | x | x | x | x
CC=Cc1ccc2n(c1=O)C[C@H]1[C@H](CO)[C@@H](C(=O)Nc3ccc(-c4ccccc4)cc3)N(CCC)[C@@H]21 (mixture of isomers) | -29 | 8 | 112* | 92 | 85 | 24 | 104*
COc1ccc(S(=O)(=O)N2CC[C@H]3[C@H](CO)Nc4ccc(-c5ccccc5F)cc4[C@H]32)cc1 | -16 | -4 | 42 | x | x | x | x
C[C@@H]1CN([C@H](C)CO)C(=O)Cc2cc(NC(=O)Nc3cccc4ccccc34)ccc2O[C@@H]1CN(C)Cc1ccc2c(c1)OCO2 | 11 | 0 | 103* | 107* | 93 | u | 72*
CNC[C@@H]1Oc2ncc(C#CCC(C)C)cc2C(=O)N([C@H](C)CO)C[C@@H]1C | -37 | 14 | x | x | x | x | x
CC=Cc1ccc2n(c1=O)C[C@@H]1N[C@H]2[C@H](C(=O)NC2CCCCC2)[C@H]1CO (mixture of isomers) | x | -2 | 81 | x | x | x | x

Source: PubChem
